# Measurements: PubChem BioAssay (NCATS)
# Results filed as inconclusive are left out. Where a call stands in place of a potency, no number is given. Values without a mark were called inactive. Calls of active or inactive are those of the source. Calls follow the shape of the dose curve; as a rule, active = well fitted curve in the direction sought with a large enough effect; inconclusive = small, poorly fitted or top-dose-only effect, or another doubt; inactive = no such curve, though single readings can be large; an effect the other way counts as inactive or inconclusive.
# Experiments:
# [1] = BET inhibitor-based combinations targeting novel dependencies in MECOM-rearranged (r) AML: OCI-AML3 cell line (AID 2202232); settings: Potency: OCI-AML3 viability; also: nearly all actives have a fitted effect of over 35% in size; also: potency is read from the fitted curve at half-maximal effect
# Procedure, shortened: (§1)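 Readout: CellTiter-Glo luminescence. Exposure: 48 h, 11 concentrations, 500 cells/well. Metric: AUC and within-line Z-AUC after DMSO/empty-well normalization.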
# [2] = BET inhibitor-based combinations targeting novel dependencies in MECOM-rearranged (r) AML: MV-4-11 cell line (AID 2202233); also: nearly all actives have a fitted effect of over 45% in size; also: potency is read from the fitted curve at half-maximal effect
# Procedure, shortened: (§2)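 Seeding density was 500 cells/well, and drug exposure lasted 48 hr under standard culture conditions. Read-out used CellTiter-Glo reagent with a 15 min room-temperature incubation before luminescence measurement; AUC and Z-AUC summarize the normalized responses.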
# [3] = BET inhibitor-based combinations targeting novel dependencies in MECOM-rearranged (r) AML: HNT-34 cell line (AID 2202234); also: nearly all actives have a fitted effect of over 35% in size; also: potency is read from the fitted curve at half-maximal effect
# Procedure, shortened: as §2
# [4] = BET inhibitor-based combinations targeting novel dependencies in MECOM-rearranged (r) AML: UCSD-AML1 cell line (AID 2202235); also: nearly all actives have a fitted effect of over 40% in size; also: potency is read from the fitted curve at half-maximal effect
# Procedure, shortened: as §2
# [5] = BET inhibitor-based combinations targeting novel dependencies in MECOM-rearranged (r) AML: SET-2 cell line (AID 2202231); settings: SET-2 AML cells viability, CellTiter-Glo luminescence, 48 h; viability: stronger effect = lower value, concentration not given here; also: nearly all actives have a fitted effect of over 35% in size; also: potency is read from the fitted curve at half-maximal effect
# Procedure, shortened: as §1
# [6] = BET inhibitor-based combinations targeting novel dependencies in MECOM-rearranged (r) AML: AML-194 cell line (AID 2202237; also: nearly all actives have a fitted effect of over 40% in size; also: potency is read from the fitted curve at half-maximal effect)
# Procedure, shortened: as §1
# [7] = BET inhibitor-based combinations targeting novel dependencies in MECOM-rearranged (r) AML: AML-191 cell line (AID 2202236; also: nearly all actives have a fitted effect of over 35% in size)
# Procedure, shortened: as §1
compound,measurement,setting,value
C=C(C)[C@@H]1CCC(C)=C[C@H]1c1c(O)cc(CCCCC)cc1O,Potency,[1],20.9 µM (active)
same,Potency,[2],18.6 µM (active)
O=C(NCCCNc1nc(Nc2ccc(N3CCOCC3)cc2)ncc1C1CC1)C1CCC1,Potency,[1],14.8 µM (active)
same,Potency,[2],0.372 µM (active)
same,Potency,[3],13.2 µM (active)
same,Potency,[4],9.34 µM (active)
N[C@@H]1C[C@H]1c1ccccc1,viability,[5],95.9%
same,Potency,[1],inactive
same,Potency,[6],inactive
C#CCN(C)[C@H](C)Cc1ccccc1,viability,[5],96.9%
same,Potency,[2],inactive
same,Potency,[4],inactive
same,Potency,[7],inactive
CC(=O)O[C@@]12CO[C@@H]1C[C@H](O)[C@@]1(C)C(=O)[C@H](O)C3=C(C)[C@@H](O)C[C@@](O)([C@@H](OC(=O)c4ccccc4)[C@H]21)C3(C)C,Potency,[6],23.5 µM (active)
O=C(O)C1=CCCN(CCOC(c2ccc(C(F)(F)F)cc2)c2ccc(C(F)(F)F)cc2)C1,Potency,[7],inactive
same,Potency,[6],inactive
C[C@]12CC[C@H]3[C@@H](CC[C@@]45O[C@@H]4C(O)=C(C#N)C[C@]35C)[C@@H]1CC[C@@H]2O,Potency,[3],inactive
same,Potency,[4],inactive
same,Potency,[7],inactive
same,Potency,[6],inactive
C[C@]12COC(=O)C[C@@H]1CC[C@@H]1[C@@H]2CC[C@@]2(C)[C@H]1CC[C@]2(C)O,Potency,[3],inactive
same,Potency,[4],inactive
same,Potency,[7],inactive
O=P1(NCCCl)OCCCN1CCCl (stereo unspecified),Potency,[2],inactive
same,Potency,[3],inactive
same,Potency,[6],inactive
CC(C)CC(N(C)C)C1(c2ccc(Cl)cc2)CCC1 (stereo unspecified),viability,[5],99.9%
same,Potency,[2],inactive
same,Potency,[7],inactive
same,Potency,[6],inactive
C/C(O)=C(\C#N)C(=O)Nc1cc(Br)ccc1Br,Potency,[1],inactive
same,Potency,[2],inactive
same,Potency,[3],inactive
same,Potency,[7],inactive
same,Potency,[6],inactive
COc1cc(C(=O)N2CC[C@@H](O)[C@@H](N)C2)cc2nc(-c3cc4ccccc4n3CC3CC3)n(C)c12,Potency,[3],inactive
same,Potency,[4],inactive
same,Potency,[7],inactive
same,Potency,[6],inactive
O=C(CBr)N1CC([N+](=O)[O-])([N+](=O)[O-])C1,Potency,[5],38.2 µM (active)
same,Potency,[4],inactive
C[C@H]1[C@H](O)[C@@H](C)/C=C/C=C/CC/C=C/C=C/C=C/C=C/[C@H](O[C@@H]2O[C@H](C)[C@@H](O)[C@H](N)[C@@H]2O)C[C@@H]2O[C@](O)(C[C@@H](O)[C@H](O)CC[C@@H](O)C[C@@H](O)C[C@@H](O)CC(=O)O[C@H]1C)C[C@H](O)[C@H]2C(=O)O,viability,[5],99%
same,Potency,[7],inactive
same,Potency,[6],inactive
C/C1=C/C[C@@H](/C(C)=C/c2csc(C)n2)OC(=O)C[C@H](O)C(C)(C)C(=O)[C@H](C)[C@@H](O)[C@@H](C)CCC1,Potency,[5],0.0934 µM (active)
same,Potency,[6],0.0934 µM (active)
CN(C)[C@@H]1C(=O)C(C(N)=O)=C(O)[C@@]2(O)C(=O)C3=C(O)c4c(O)cccc4[C@@](C)(O)[C@H]3[C@H](O)[C@@H]12,Potency,[1],inactive
same,Potency,[2],inactive
same,Potency,[3],inactive
same,Potency,[4],inactive
same,Potency,[7],inactive
Cn1c(/C=C/CO)c(CO)c2c1C(=O)C=C(N1CC1)C2=O,Potency,[3],inactive
same,Potency,[6],inactive
COc1cc2cc(c1Cl)N(C)C(=O)C[C@H](OC(=O)C(C)C)[C@]1(C)O[C@@H]1[C@H](C)[C@@H]1C[C@@](O)(NC(=O)O1)[C@H](OC)/C=C/C=C(\C)C2,Potency,[5],0.0021 µM (active)
same,Potency,[1],inactive
same,Potency,[7],inactive
